A short description of this assay: NCI Yeast Anticancer Drug Screen. Data for the bub3 strain (AID 167). The conditions noted are these: S. cerevisiae bub3 mutant strain, stronger effect = higher value. How it is done:
Growth inhibition of yeast strains with defined genetic alterations is measured as a screen for potential anti-cancer activity. Selected strains with alterations in DNA damage repair or cell cycle control were exposed to compounds and growth inhibition was measured relative to vehicle treated controls. The strain used in this assay is bub3

The mark [1] stands for this setting: at 5.0 µM (retest, dose inferred, filed as 0.5).
Where [2] appears, read: at 50.0 µM (retest, dose inferred, filed as 5.0).

SMILES strings stand for the structures. Values joined by “and” are separate entries in the source; they are usually repeats but may differ in a detail not shown here. Equal entries are not always repeated. This is part of a sample that, as a whole, favours compounds with a hit. Of some 79,000 tested, about 15% had one in any assay. A number with no mark means an inactive call. Active and inactive are the calls of the source. Cut-off read from the data, not from the text of the source: active = growth inhibition above about 70%; inactive = the rest.

In the case of `Cc1cc(C(=O)c2ccccc2Cl)ccc1O`, the growth inhibition reads like this: under setting [1], -3%; under setting [2], 99% (active).
Consider `CC(O)C(O)C(O)C(O)C(O)C(=O)NNc1ccccc1` (stereo not given), for which the growth inhibition is 29% under setting [1], 91% (active) under setting [2] and 75.6% (active) (at 50.0 µM).
Taken in the same sequence, the figures for `Cc1ccccc1NC(=O)Cc1csc2[n+]1C(=O)/C(=C/c1ccc([N+](=O)[O-])cc1)S2` were 8%, 4% and 8.95%.
As to `COC(=O)c1ccc(=O)c2nc3/c(=C/O)c(O)cc(=O)c3[nH]c12`, the growth inhibition was 99% (active) under setting [1], 96% (active) under setting [2] and 89.5% (active) (at 50.0 µM).
As for `COc1cc(-c2ccc(-[n+]3nc(-c4ccc([N+](=O)[O-])cc4)nn3-c3ccc([N+](=O)[O-])cc3)c(OC)c2)ccc1-[n+]1nc(-c2ccc([N+](=O)[O-])cc2)nn1-c1ccc([N+](=O)[O-])cc1`, the growth inhibition reads like this: under setting [1], 97% (active); under setting [2], 97% (active); (at 50.0 µM) 90.2% (active).
As to `O=C(NOC(=O)c1ccccc1)c1ccccc1`, the growth inhibition is 65% under setting [1], 99% (active) under setting [2] and 99.3% (active) (at 50.0 µM).
Take `COC(=O)[C@]1(C)CCC[C@@]2(C)[C@@H]3C[C@@H]4[C@H]5C[C@@]3(CC[C@@H]21)C[C@@]45C`: the growth inhibition is 32% under setting [1], 100% (active) under setting [2] and 92.2% (active) (at 50.0 µM).
In the case of `CC(C)(C)c1ccc(CCO)cc1`, the growth inhibition by setting is: under setting [1], 0%; under setting [2], 6%; (at 50.0 µM) -4.15%.
Take `NC(=Nc1nc(-c2ccccn2)cc2ccccc12)c1ccccn1`: the growth inhibition is, setting by setting: under setting [1], 73% (active); under setting [2], 77% (active); (at 50.0 µM) 71.3% (active).
As for `CC1CC(C)(C)OB(OC(C)CC(C)(C)OB2OC(C)CC(C)(C)O2)O1` (stereo not given), the growth inhibition is, setting by setting: under setting [1], 1%; under setting [2], -33%; (at 50.0 µM) 17.7%.
Consider `CC(=O)c1ccc2c(c1)sc1cc(C(C)=O)ccc12`, for which the growth inhibition under setting [1] is 15% and the growth inhibition under setting [2] is 99% (active).
`O=C(c1ccccc1)C(O)C(Br)(CBr)c1ccccc1` (stereo not given): the growth inhibition is, setting by setting: under setting [1], 2%; under setting [2], 98% (active); (at 50.0 µM) 96.8% (active).
As to `O=C1C=C(Cl)C(=O)c2ccccc21`, the growth inhibition is 47% under setting [1], 99% (active) under setting [2] and 98.8% (active) (at 50.0 µM).
Turning to `COc1cc(-c2[o+]c3cc(O)cc(O)c3cc2O)cc(O)c1O`, the growth inhibition (at 50.0 µM) was 19.6% and 19.1%.
Still for that read-out and setting: as for `O=C(CCCCCCCCC(=O)NCC1(c2ccccc2)CCN(Cc2ccccc2)CC1)NCC1(c2ccccc2)CCN(Cc2ccccc2)CC1`, the figure is 10.4% and 3.6%; as for `CCOc1ccc(C(C)=O)cc1`, 5.5% and 3.65%.
